Data: article PMC4336329 (PLoS ONE, 2015)
Screen size: about 310,000 compounds; about 14,000 (4.5%) showed an effect of 50% or more. Effects have a minus sign here. The entries come from a sample that favours strong results as a whole.

target: human ether-à-go-go-related gene (hERG) potassium channel (human, UniProt Q12809); experiment: primary screen, population patch clamp on CHO cells stably expressing hERG; higher = less effect of the substance
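Note: peak tail current of the secondary pulse compared with the same well before compound.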

Chain of human ether-à-go-go-related gene (hERG) potassium channel (Q12809 whole entry, looked up): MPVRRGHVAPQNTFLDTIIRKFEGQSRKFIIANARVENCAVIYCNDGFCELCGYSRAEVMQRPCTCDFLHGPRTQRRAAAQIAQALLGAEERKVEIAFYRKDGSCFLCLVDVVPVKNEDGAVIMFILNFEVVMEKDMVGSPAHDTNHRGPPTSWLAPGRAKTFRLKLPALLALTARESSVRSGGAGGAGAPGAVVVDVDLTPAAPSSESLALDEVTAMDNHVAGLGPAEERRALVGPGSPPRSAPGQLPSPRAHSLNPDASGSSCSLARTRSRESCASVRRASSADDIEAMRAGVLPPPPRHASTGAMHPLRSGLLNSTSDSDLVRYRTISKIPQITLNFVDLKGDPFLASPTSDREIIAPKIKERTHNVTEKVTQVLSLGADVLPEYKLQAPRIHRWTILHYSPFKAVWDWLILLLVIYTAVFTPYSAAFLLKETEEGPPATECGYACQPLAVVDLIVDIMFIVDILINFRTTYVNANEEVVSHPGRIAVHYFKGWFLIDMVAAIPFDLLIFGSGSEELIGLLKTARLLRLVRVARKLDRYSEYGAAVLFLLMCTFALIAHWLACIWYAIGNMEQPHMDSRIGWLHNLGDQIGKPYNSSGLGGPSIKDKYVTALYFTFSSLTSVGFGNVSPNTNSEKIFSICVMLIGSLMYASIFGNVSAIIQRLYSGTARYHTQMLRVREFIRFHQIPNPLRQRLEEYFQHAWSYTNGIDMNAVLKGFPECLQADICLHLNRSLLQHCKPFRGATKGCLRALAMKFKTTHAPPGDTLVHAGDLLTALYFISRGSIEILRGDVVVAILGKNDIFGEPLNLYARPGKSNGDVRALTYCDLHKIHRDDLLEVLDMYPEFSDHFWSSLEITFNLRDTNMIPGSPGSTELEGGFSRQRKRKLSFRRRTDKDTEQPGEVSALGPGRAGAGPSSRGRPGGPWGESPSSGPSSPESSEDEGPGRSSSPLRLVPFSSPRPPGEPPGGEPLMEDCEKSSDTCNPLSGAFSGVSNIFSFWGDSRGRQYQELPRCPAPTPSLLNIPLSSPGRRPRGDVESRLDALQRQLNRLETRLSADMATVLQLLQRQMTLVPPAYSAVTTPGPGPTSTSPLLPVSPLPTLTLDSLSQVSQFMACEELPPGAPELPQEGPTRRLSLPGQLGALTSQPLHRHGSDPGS

Row | SMILES | hERG current change (%, negative = inhibition) at 10uM
1 | O=c1cc(CN2CCN(c3cccc(Cl)c3)CC2)c2cc3c(cc2o1)CCCC3 | 15.8%
2 | CCCCCC(=O)N1CC2(CC(c3cccc(NC(=O)CC(c4ccccc4)c4ccccc4)c3)=NO2)C[C@@H]1C(N)=O (stereo partly drawn) | 11.4%
3 | Cc1cccn2c(=O)c3cc(C(=O)NCCc4ccccc4)c(=N)n(CC4CCCO4)c3nc12 (stereo not drawn) | -82.3%
4 | S=c1[nH]nc(-c2ccco2)n1/N=C/c1c(Cl)cccc1Cl | -10.9%
5 | NC(=O)Cn1cc(C(=O)c2cccs2)c2ccccc21 | -2.95%
6 | COc1ccc(S(=O)(=O)Cc2ccc(C(=O)NC3CC3)o2)cc1 | -2.21%
7 | O=C(NCc1ccccn1)C1CCCN(Cc2cnn(-c3ccccc3)c2-n2cccc2)C1 (stereo not drawn) | -24.5%
8 | C[n+]1cn(Cc2ccc(C#N)cc2)c2ccccc21.[Cl-] | 2.75%
9 | Cc1ccc(SCC(=O)NCc2ccco2)cc1 | 3.39%
10 | CCOC(=O)c1cc(-c2ccc(N3CCOCC3)cc2)nn1-c1ccccc1C(=O)O | 5.59%
11 | O=C1CC(c2ccccc2)CC2=C1C=Nc1ccccc1N2 (stereo not drawn) | -61%
12 | Cc1cccc(-n2cc(CN3CCCN(C=O)CC3)c(-c3cccc(F)c3)n2)c1 | -10.8%
13 | COc1ccc(N2C(=O)CCC(C(=O)N3CCC(C(N)=O)CC3)C2c2ccc(F)cc2)cc1 (stereo not drawn) | -2.18%
14 | CCOC(=O)c1cnn(-c2ccccc2)c1NC(=O)CSc1nnc(-c2cccs2)n1CC | -69.5%
15 | Cc1cccc(N2CCN(C(=O)c3c(C)nn(Cc4ccccc4Cl)c3C)CC2)c1C | -0.851%
16 | CCOc1cc(C(=O)N/N=C/c2ccoc2)cc(OCC)c1OCC | 5.67%
17 | Brc1cccc(OCCCCn2cncn2)c1 | 11.2%
18 | Cc1cc(=O)oc2cc(OCC(O)CN3CCN(c4ccccc4)CC3)ccc12.Cl (stereo not drawn) | -47.4%
19 | O=C(COc1ccc(Br)cc1)NCCCn1ccnc1 | -20.1%
20 | CCOCCCNCc1cc(Br)ccc1OCC.Cl | -55.5%
21 | COc1ccc(C(=O)CCN2CCC(C)CC2)cc1.Cl | -30%
22 | Cc1cccc(C)c1N1CCc2cn[nH]c21 | 8.17%
23 | COc1ccc(N(CC(=O)Nc2ccc(F)cc2F)S(=O)(=O)c2c(C)nn(C)c2C)cc1 | -12.4%

Row | SMILES | hERG current change (%, negative = inhibition) at 10uM
24 | CCN(CC)CCn1c2ccccc2c2cnc(N=CN(C)C)c(C#N)c21 | -31.8%
25 | NC(=O)c1ccsc1NC(=O)COC(=O)C1CCCN1C(=O)c1cccs1 (stereo not drawn) | -63%
26 | Cc1cc(C)cc(C(=O)NC(CC(N)=O)c2ccc(N3CCC(Br)CC3)c([N+](=O)[O-])c2)c1 (stereo not drawn) | -16.1%
27 | C[n+]1c(-c2ccccc2)cc(-c2ccc(Cl)cc2)cc1-c1ccccc1.[O-][Cl+3]([O-])([O-])[O-] | -84.1%
28 | O=C(NCCCOc1cccc(CN2CCCCC2)c1)c1ccc(Cl)c(Cl)c1.O=C(O)C(=O)O | -60.8%
29 | O=C(Nc1c2c(nn1-c1cccc(Cl)c1)CS(=O)(=O)C2)c1ccco1 | -37.9%
30 | COc1ccc(C(=O)N2CCCC2=O)cc1 | 17%
31 | CC[N+](C)(CC)CC(O)COCC1COc2ccccc2O1.[I-] (stereo not drawn) | 1.73%
32 | CCOc1ncccc1C(=O)Nc1ccc(F)c(Cl)c1 | 24.1%
33 | CCNC(=O)NC(=O)CSc1ccccc1F | 10.7%
34 | Clc1ccc(CNCc2cccs2)cc1Cl | 7.52%
35 | CCC(=O)N(CCC(c1ccccc1)c1ccco1)Cc1cccs1 (stereo not drawn) | -15.9%
36 | Nc1ccccc1SCc1ccccc1 | -2.24%
37 | Cc1csc(SCC(=O)NC2CCCCC2)n1 | -1.79%
38 | O=C(Nc1ccc(Cl)cc1)c1cccnc1N1CCCCC1 | -13.3%
39 | CSc1ncc(OCc2ccccc2)c(=O)[nH]1 | 8.39%
40 | CCOc1ccc2c(C)nc(NC3=NC(C)(C)C=C(C)N3)nc2c1 | -45%
41 | CC(C)n1nc(C(=O)Nc2ccc3c(c2)OCO3)c2ccccc2c1=O | 11%
42 | Cn1c(NC(=O)C[n+]2cc(-c3ccc(F)cc3)n3c2CCC3)cc(=O)n(C)c1=O.[Cl-] | 1.04%
43 | COc1ccc(C(=O)C2CCCN(Cc3cn(C)nc3-c3ccccc3)C2)cc1F (stereo not drawn) | -72.4%
44 | OCC1(Cc2ccccc2)CCN(C2CCN(c3ccccc3F)CC2)CC1 | -68.8%
45 | CC(=O)N1CCC2(CC1)CC(=O)c1cc(OCC(=O)N3CCC4(CC3)OCCO4)ccc1O2 | 18.5%
46 | OCCC1CN(Cc2cccn2-c2ncccn2)CCN1Cc1ccccc1 (stereo not drawn) | -64.2%

Row | SMILES | hERG current change (%, negative = inhibition) at 10uM
47 | COCCNC(=O)CN1N=C(c2ccc(C)cc2)CCC1=O | -47.9%
48 | C=CCN1C(=O)C(Cc2ccc(F)cc2)S/C1=N/N=C/c1cccs1 (stereo not drawn) | -9.46%
49 | O=[N+]([O-])c1cccc(OCC(O)CN2CCN(S(=O)(=O)c3cc(Cl)ccc3Cl)CC2)c1 (stereo not drawn) | -31.3%
50 | COc1ccc(-c2cc3nc(C)c(CCC(=O)NCc4ccco4)c(C)n3n2)c(OC)c1 | -12.9%
51 | CN1CCN(CCC(=O)Nc2ccccc2Cl)CC1 | -1.75%
52 | COc1ccc(OCC(O)CN2CCCC2)cc1 (stereo not drawn) | 15.2%
53 | Cc1ccc(C)c(N2CCN(C(=O)Cn3c(=O)[nH]c4ccsc4c3=O)CC2)c1 | -4.12%
54 | COc1ccccc1NS(=O)(=O)c1ccc(O)c(NC(=S)NCC2CCCO2)c1 (stereo not drawn) | 7%
55 | CN1CCN(c2oc(/C=C/c3ccccc3)nc2C#N)CC1 | -53.7%
56 | O=C(O)c1ccc(-c2sc(Nc3ccccc3)n[n+]2-c2ccc(F)cc2)cc1.[Cl-] | 2.83%
57 | COCCN1CN(S(=O)(=O)c2ccccc2)c2nc3ccccc3nc21 | -16.7%
58 | COc1ccc(CN2CCC(CO)(Cc3cccc(C(F)(F)F)c3)CC2)cc1Cn1cccn1 | -75.7%
59 | COC(=O)C(C)Sc1nc2c(c(=O)n1-c1ccccc1)SCC2 (stereo not drawn) | -6.49%
60 | CC(C)(C)NC(=O)CSC(=Nc1ccc(F)cc1)NC#N | -72.3%
61 | COc1cc(/C=C/c2noc(-c3ccccc3O)n2)cc(OC)c1OC | 9.26%
62 | N#CCCn1cc(C(=O)Nc2ccc([N+](=O)[O-])cc2)c(-c2ccc3c(c2)OCCO3)n1 | -72.8%
63 | O=S(=O)(c1ccc(Br)cc1)N1CCn2c(nc3ccccc32)C1 | -7.4%
64 | O=C(Nc1ccc2c(c1)CCC2)c1cccs1 | 24.7%
65 | O=C(CSc1nc2ccccc2c(=O)n1-c1ccc(F)c(Cl)c1)Nc1cccc(S(=O)(=O)N2CCOCC2)c1 | 21.8%
66 | ClCC1NCC(c2ccccc2Cl)c2c1[nH]c1ccccc21 (stereo not drawn) | 0.482%
67 | CCCCNC(=O)[C@H](CSCc1ccccc1)N1Cc2ccccc2C1=O | -68.5%
68 | CS(=O)(=O)c1ccccc1-c1nnc(NC(=O)COc2ccc(Cl)cc2)o1 | -6.82%
69 | COc1ccc(CN2CCN(Cc3ccc(C(F)(F)F)cc3)CC2)c(OC)c1.O=C(O)C(=O)O | -74.1%

Row | SMILES | hERG current change (%, negative = inhibition) at 10uM
70 | O=C(NCc1ccc2c(c1)OCO2)c1ccc(CN2CCOCC2)cc1 | 15.3%
71 | O=C(C[n+]1cc(-c2ccc(F)cc2)n2c1CCC2)Nc1nc(-c2ccccc2)cs1.[Cl-] | -11.1%
72 | CCOC(=O)C1CCCCN1Cc1cccc(C(F)(F)F)c1 (stereo not drawn) | 6.43%
73 | O=C(Nc1cccc(C(F)(F)F)c1)c1cc(S(=O)(=O)N2CCCCC2)ccc1N1CCOCC1 | -8.02%
74 | CCC(C)(C)n1nnnc1CN1CCC(c2nc3ccc(C)cc3[nH]2)CC1 | -48.3%
75 | CCCCc1cc(=O)oc2cc(C)cc(OCC(=O)NCc3ccncc3)c12 | -84.1%
76 | CC1=C/C(=N\NC(=S)NCCc2ccccc2)CC(C)(C)C1 | -4.83%
77 | CCN1C(=O)c2ccccc2S(=O)(=O)c2ccc(C(=O)NCC(OC)OC)cc21 | 6.16%
78 | CC1CN(C(=O)C2CC(=O)N(c3ccc(Cl)cc3)C2)CC(C)O1 (stereo not drawn) | -13.3%
79 | Fc1cccc(Cl)c1CSc1ccc2nnc(-c3ccccn3)n2n1 | -13.5%
80 | COc1ccc(S(=O)(=O)N2CCOCC2)cc1NC(=O)COc1ccccc1 | -40.5%
81 | CCCCn1c(=O)[nH]c(=O)c2c1nc(-c1ccc(OC(F)F)c(OC)c1)n2C | 17.1%
82 | CCc1ccc(NC(=O)c2sc3nc(C)nc(N4CCN(c5ccccn5)CC4)c3c2C)cc1 | 5.47%
83 | OC1CCN(Cc2ccc(OCc3ccccc3)cc2)CC1 | -5.07%
84 | O=C(O)c1cc(OCc2ccccc2)cc(OCc2ccccc2)c1 | 10.8%
85 | Cc1ccc(C)c(OC(=O)C2CSC3(C)CCC(=O)N23)c1C (stereo not drawn) | -7.46%
86 | COc1ccc(C2NC(=O)CCC2[N+](=O)[O-])cc1OC (stereo not drawn) | 10.1%
87 | COc1ccccc1OCCSc1ncnc2nc[nH]c12 | 4.63%
88 | CC(C)(C)NC(=O)CSC(=Nc1cccc(F)c1)NC#N | 8.94%
89 | Cc1ccc(-n2cc(CN3CCCN(C=O)CC3)c(-c3ccc(F)cc3)n2)cc1 | -18.7%
90 | I.c1ccc2c(c1)nc(N1CCCCCC1)c1ccccc12 | 0.834%
